# Hits are enriched below; roughly 3.3% of the tested compounds scored in any of these assays.
# 15-hLO inh – qHTS Assay for Inhibitors of 15-hLO (15-human lipoxygenase); Polyunsaturated fatty acid lipoxygenase ALOX15 (Homo sapiens), P16050; purified 15hLO-1, xylenol orange hydroperoxide absorbance; Potency, µM (series often up to 57.1 µM), usual class: inhibitors; 1.4% of 74,000 active; AID 887, 2007; further: nearly all actives have a fitted effect of over 55% in size
# Target sequence (P16050 whole entry, looked up): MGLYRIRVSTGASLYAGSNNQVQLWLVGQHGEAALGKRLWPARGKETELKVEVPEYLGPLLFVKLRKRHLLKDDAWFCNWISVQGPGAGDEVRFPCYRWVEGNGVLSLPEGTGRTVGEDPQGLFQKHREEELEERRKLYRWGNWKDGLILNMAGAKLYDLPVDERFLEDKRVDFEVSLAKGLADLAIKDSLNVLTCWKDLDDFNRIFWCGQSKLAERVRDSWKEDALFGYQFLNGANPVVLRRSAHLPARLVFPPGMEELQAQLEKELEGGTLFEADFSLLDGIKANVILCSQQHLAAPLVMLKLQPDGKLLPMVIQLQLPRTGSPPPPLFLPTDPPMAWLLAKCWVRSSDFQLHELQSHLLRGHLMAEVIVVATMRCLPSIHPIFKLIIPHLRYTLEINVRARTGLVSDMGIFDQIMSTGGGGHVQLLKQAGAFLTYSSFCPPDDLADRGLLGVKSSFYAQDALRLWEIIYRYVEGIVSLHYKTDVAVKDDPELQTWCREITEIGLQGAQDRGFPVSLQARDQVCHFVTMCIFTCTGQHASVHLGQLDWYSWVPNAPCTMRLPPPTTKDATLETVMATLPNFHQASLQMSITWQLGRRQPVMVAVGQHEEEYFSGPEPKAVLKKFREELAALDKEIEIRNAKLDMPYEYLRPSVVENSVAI
#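 Purified human 15hLO-1 (40 nM final) in 25 mM Hepes pH 7.5, 0.01% Triton X-100 was preincubated with compound 15 min at room temperature, then reacted 6 min with 50 uM arachidonic acid; hydroperoxide detected by Fe-XO, 573/405 nm absorbance ratio.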
# Tau filament bind – qHTS Assay for Tau Filament Binding. recombinant tau filaments, thioflavin S fluorescence, 15 h; filaments grown with octadecylsulfate alongside compound. Potency, µM (doses to about 57.1 µM). 2% of 71,000 active;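 further: actives lower thioflavin S fluorescence by blocking filaments or displacing dye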
#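 Tau 2 uM in ThS buffer dispensed; compound added; 60 uM ODS added (finals 1 uM tau, 30 uM ODS); 15 h 37 C; fluor ex450/em510.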
# BRCT PPI green – qHTS Assay for Inhibitors of BRCT-Phosphoprotein Interaction (Green Fluorophore); Breast cancer type 1 susceptibility protein (Homo sapiens), P38398; BRCA1 BRCT-phosphopeptide binding, green fluorescence polarization; Potency, µM (titrated, usually from 76.9 µM), hits mostly inhibitors; 0.05% of 75,000 active
#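 Compounds were incubated for 12 min at room temperature with a complex of 100 nM fluorescein-tagged pBACH1 decapeptide and 250 nM His-tagged BRCT protein. Buffer was phosphate pH 7.3 with EDTA, DTT and Tween 20. Disruption of binding lowers the polarization signal.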
# TsaE inh – qHTS Assay for Inhibitors of YjeE | tRNA threonylcarbamoyladenosine biosynthesis protein TsaE (Escherichia coli (strain … | purified YjeE enzyme, qHTS inhibition assay | Potency, µM | 0.05% of 71,000 active
#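 Fluorescence polarization of a BODIPY Texas Red–ADP probe (2 uM) bound to purified YjeE (10 uM) was read after 15 min room-temperature incubation with compounds. Loss of polarization marks inhibitors; ADP serves as titrated control.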
# Pol III holo inh – qHTS Assay for Inhibitors of DNA Polymerase III Holoenzyme System | reconstituted DNA polymerase III holoenzyme replication, biochemical | Potency, µM (top dose mostly 57.1 µM) | 0.25% of 71,000 active | AID 603, 2007
#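 Reconstituted *E. coli* holoenzyme (0.35 nM Pol III, 1 nM beta, 154 nM SSB, 2 nM primase) was preincubated with compound for 15 min at RT. Synthesis on 1.4 nM ssM13Gori ran 35 min, then was stopped with PicoGreen/EDTA and read as dsDNA fluorescence.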
# BRCT inh red – qHTS Assay for Inhibitors of BRCT-Phosphoprotein Interaction (Red Fluorophore) | Potency, µM (series often up to 76.9 µM), hits mostly inhibitors | 0.03% of 75,000 active | BRCT-phosphopeptide binding, red fluorescence polarization | Breast cancer type 1 susceptibility protein (Homo sapiens), P38398
#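 Fluorescence polarization: 100 nM His-tagged BRCA1 BRCT with 100 nM TAMRA-labelled phospho-BACH1 decapeptide, phosphate buffer pH 7.3 with 150 mM NaCl, DTT, 0.01% Tween 20; 12 min RT. Binding inhibition seen as FP decrease.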
# Hits are given with their value; – = inactive; ? = inconclusive; · = no result given; ! = a repeat was not active; [ ] = another dose, or the depositor's remark. The call rests on the fitted dose curve; in most records, active means well fitted curve in the direction sought with a large enough effect; inconclusive means small, poorly fitted or top-dose-only effect, or another doubt; inactive means no such curve, though single readings can be large; an effect the other way counts as inactive or inconclusive.
SMILES,15-hLO inh,Tau filament bind,BRCT PPI green,TsaE inh,Pol III holo inh,BRCT inh red
Cc1ccc2nc(-c3ccc(NC(=O)c4ccc(N)cc4)c(S(=O)(=O)O)c3)sc2c1,–[11.4 µM],–[11.4 µM],–[15.4 µM],–,–[11.4 µM],–[15.4 µM]
Cc1cc(=O)cc(C)n1-c1ccccc1N1CCOCC1,?,7.9µM,–,–,–,–
CS(=O)(=O)N1CCC2(CC1)CN(C(=O)Nc1cccc(F)c1)C2,–,12.6µM,–,?,–,–
Cc1ccc(C(=O)[C@@H]2[C@@H]3[C@@H](C(=O)[C@@H]4OC[C@H]3O4)[C@@H]3C=Cc4ccccc4N23)cc1,·,31.6µM,·,–,–,·
N#Cc1ccc(CN2CCCC3(CCN(S(=O)(=O)c4ccccc4)CC3)C2)cc1,–,–,–,–,–,–
CCOCCCn1c(=NC(=O)c2cccnc2)c(C(=O)OCC)cc2c(=O)n3ccccc3nc21,–,–,–,–,–,–
Cc1ccsc1C=Nc1ccc(O)cc1,?,20µM,–,?,–,–
O=C(/C=C\c1ccc(O)c(O)c1)OCCc1ccccc1,0.79µM,–,–,–,–,–
O=C(NC1CCCCC1)c1ccc(Cc2nc3ccccc3[nH]2)cc1,–,·,–,·,·,–
Cc1cc2cc(CNC(=O)Nc3ccccc3)ccc2n1C,–,20µM,–,–,–,–
CN(C)CCN(C)C(=O)c1ccc(-n2c(=O)c(=O)[nH]c3ccccc32)cc1,–,·,–,·,·,–
CC(C)(C)NC[C@@H](O)COc1ccccc1C1CCCC1,–,12.6µM,–,–,–,–
Cc1ccc([N+](=O)[O-])cc1S(=O)(=O)N(C)C,25.1µM!,·,–,·,·,–
CC1CCC(C(=O)O)NC1c1cccc(N2CCCC2=O)c1 (stereo unspecified),–[11.4 µM],·,–[15.4 µM],·,·,–[15.4 µM]
CCN(CC)CCCCn1c(-c2ccccc2)nc2c(N(CCOC)CCOC)nc(C)nc21,–,–,–,–,–,–
CCCCC(c1nnnn1CCOC)N1CCN(c2cccc(OC)c2)CC1 (stereo unspecified),?,13µM,–,–,?,–
COc1ccc(NCc2nnc(SCC(=O)Nc3cc(C(F)(F)F)ccc3Cl)o2)cc1,–,20µM,–,–,–,–
O=C1c2oc3ccc(F)cc3c(=O)c2C(c2cccc(O)c2)N1CCCN1CCOCC1 (stereo unspecified),–,–,–,–,–,–
COc1ncc2nc(-c3cccc(C#N)c3)c(=O)n(CCC#N)c2n1,–,–,–,–,–,–
O=C(Nc1cccc(F)c1)N1CCC2(CC1)CCN(C(=O)c1csnn1)CC2,–,–,–,–,–,–
CN1C(=O)CSc2ccc(NC(=O)N3CCN(c4ccccn4)CC3)cc21,–,–,–,–,–,–
Cc1ccc(S(=O)(=O)N[C@H]2COC(=O)[C@@H](C)COC(=O)[C@H](C)NC(=O)C/C=C\[C@H]2C)cc1,–[11.4 µM],·,–[15.4 µM],·,·,–[15.4 µM]
O=C(Nc1ccc(C(=O)Nc2ccc(C(=O)Nc3ccc(S(=O)(=O)O)c4cc(S(=O)(=O)O)cc(S(=O)(=O)O)c34)cc2)cc1)Nc1ccc(C(=O)Nc2ccc(C(=O)Nc3ccc(S(=O)(=O)O)c4cc(S(=O)(=O)O)cc(S(=O)(=O)O)c34)cc2)cc1,?,?,–,–,31.6µM,–
COc1ccccc1NC(=O)N(Cc1ccco1)Cc1cc2cc(C)cc(C)c2[nH]c1=O,10µM,–,–,–,–,–
CCN(CC(=O)Nc1ccc2c(c1)CCC2)Cc1nc2ccccc2c(=O)[nH]1,–,–,–,–,?,–
c1ccc(-c2cccc(N3CC[C@@]4(CCCNC4)C3)c2)cc1,–,13µM,–,–,–,–
O=C(O)c1cc(-c2ccco2)nc2ccc(Br)cc12,?,–,–,–,25.1µM,–
CO[C@@H]1COC(=O)C/C=C\[C@@H](C)COC(=O)[C@H](COCc2ccccc2)NC(=O)C/C=C\[C@H]1C,–[11.4 µM],·,–[15.4 µM],·,·,–[15.4 µM]

# Compound activity deposited in PubChem BioAssay by National Center for Advancing Translational Sciences (NCATS).
